The results in this text go back to article PMC4336329 (PLoS ONE, 2015).

SMILES strings stand for the structures. The campaign covered roughly 310,000 compounds. About 14,000 (4.5%) showed an effect of 50% or more. The effect is printed as a negative number. Only a selection was taken, and strong results are over-represented in it overall.
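Further: peak tail current of the secondary pulse compared with the same well before compound.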

Sequence of human ether-à-go-go-related gene (hERG) potassium channel (Q12809 whole entry, looked up): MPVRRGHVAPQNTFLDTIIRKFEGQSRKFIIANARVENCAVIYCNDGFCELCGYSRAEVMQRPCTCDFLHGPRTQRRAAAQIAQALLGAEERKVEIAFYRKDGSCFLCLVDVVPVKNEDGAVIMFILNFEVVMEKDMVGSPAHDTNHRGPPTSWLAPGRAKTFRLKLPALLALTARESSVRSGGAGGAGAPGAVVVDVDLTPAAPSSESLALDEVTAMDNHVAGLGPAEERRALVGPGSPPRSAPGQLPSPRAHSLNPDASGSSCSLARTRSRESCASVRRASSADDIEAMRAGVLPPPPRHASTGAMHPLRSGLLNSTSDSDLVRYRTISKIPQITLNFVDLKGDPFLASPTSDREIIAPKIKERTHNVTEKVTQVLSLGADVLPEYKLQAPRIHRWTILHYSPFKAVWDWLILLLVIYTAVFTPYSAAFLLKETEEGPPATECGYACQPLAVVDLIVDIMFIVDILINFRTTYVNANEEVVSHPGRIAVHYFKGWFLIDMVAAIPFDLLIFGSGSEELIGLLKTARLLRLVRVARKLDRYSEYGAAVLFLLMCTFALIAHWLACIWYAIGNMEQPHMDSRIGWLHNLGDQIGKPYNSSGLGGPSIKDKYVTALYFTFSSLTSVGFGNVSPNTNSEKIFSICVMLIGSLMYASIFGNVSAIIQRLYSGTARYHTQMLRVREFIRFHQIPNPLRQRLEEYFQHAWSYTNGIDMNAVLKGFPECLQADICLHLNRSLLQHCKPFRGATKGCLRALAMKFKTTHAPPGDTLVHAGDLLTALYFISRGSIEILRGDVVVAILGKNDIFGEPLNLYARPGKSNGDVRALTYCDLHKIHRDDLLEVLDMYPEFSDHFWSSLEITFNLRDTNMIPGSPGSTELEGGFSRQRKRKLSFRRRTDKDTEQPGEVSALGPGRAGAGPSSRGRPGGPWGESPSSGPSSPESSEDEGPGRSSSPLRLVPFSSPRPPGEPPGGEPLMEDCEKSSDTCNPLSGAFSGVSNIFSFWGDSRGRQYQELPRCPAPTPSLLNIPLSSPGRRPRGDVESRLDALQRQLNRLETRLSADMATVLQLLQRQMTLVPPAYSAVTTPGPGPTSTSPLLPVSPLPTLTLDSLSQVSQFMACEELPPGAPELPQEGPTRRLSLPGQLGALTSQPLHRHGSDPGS

This assay addresses human ether-à-go-go-related gene (hERG) potassium channel (human, UniProt Q12809). The assay is described as follows: primary screen, population patch clamp on CHO cells stably expressing hERG; higher = less effect of the substance.
Turning to `S=C(NCc1ccc(Cl)cc1Cl)Nc1ccccc1`, the “hERG current change (%, negative = inhibition) at 10uM” value was 10.1%.
The value for `COc1ccccc1NC(=O)CSc1nnc(-c2ccccn2)n1Cc1ccco1` was -9.97%.
The value for `C=CCNC(=O)/C(=C/c1ccc(Br)cc1)NC(=O)c1ccccc1OC` was -45.9%.
The same measure for `Cl.OC(COc1ccccc1)CN1CCN(Cc2ccc3c(c2)OCO3)CC1` (stereo not shown): -60.5%; for `NS(=O)(=O)c1ccc(CCNC(=O)COC(=O)CCSc2ccc(Cl)cc2)cc1`: -18.5%; for `CCn1cc(C(=O)NCCCOC)c(=O)c2cc(S(=O)(=O)N3CCC(C)CC3)ccc21`: -10.3%.
In the case of `CCCCn1c(N)c(N(CCOC)C(=O)CSCc2ccc(C)cc2)c(=O)[nH]c1=O`, the “hERG current change (%, negative = inhibition) at 10uM” value turned out to be 13.4%.
The same measure for `COc1cccc(OCCCN2CCCCCC2)c1.O=C(O)C(=O)O`: -37.8%.
`O=C(Nc1ccc(F)cc1F)N1CCN(CCc2ccccc2)CC1`: the “hERG current change (%, negative = inhibition) at 10uM” value is -15.6%.
The value for `CCOC(=O)CNC(=O)CNC(=O)c1nn(-c2ccc(OC)c(Cl)c2)c(=O)c2ccccc12` was 2.21%.
The same measure for `CC1CCCCN1CCCNC(=O)c1ccc2nc(N3CCCCC3)sc2c1` (stereo not shown): -22.8%; for `CC1CCN(CCCCOc2ccccc2-c2ccccc2)CC1.O=C(O)C(=O)O`: -72.6%; for `Cc1cccc(NC(=O)CSc2nccn2Cc2ccco2)c1`: 0.772%.
Consider `O=C(N/N=C/C=C/c1ccccc1)C1CC1(c1ccccc1)c1ccccc1` (stereo not shown), for which the “hERG current change (%, negative = inhibition) at 10uM” value came to -1.54%.
The same measure for `COc1cccc(N(CC(=O)NC(C)c2ccccc2)S(C)(=O)=O)c1` (stereo not shown): 22.3%; for `CCCCC(c1nnnn1C1CCCC1)N1CCN(C2CCCCC2)CC1` (stereo not shown): -69.8%; for `CCc1nc(N2CCN(C(=S)NCCCOC)CC2)c2c3c(sc2n1)CCCC3`: -9.32%.
The value for `CC(C)(C)NC(=O)C(c1cccs1)N(Cc1ccco1)C(=O)c1csnn1` (stereo not shown) was -1.46%; that for `COCC(C)NC(=O)/C(=C/c1ccccc1)c1ccccc1` (stereo not shown) was -25%; that for `CC1(C)NC(=O)N(CC(=O)O)C1=O` was 18%.
Regarding `CN(c1ccc(OCC(=O)N2CCCCC2)cc1)S(=O)(=O)c1cccs1`, the “hERG current change (%, negative = inhibition) at 10uM” value is -11.2%.
The same measure for `CC(CN1CCCC1)OC(=O)C(c1ccccc1)c1ccccc1.Cl` (stereo not shown): -42.2%.
Take `CCN(CC)CCCN(Cc1cc2cc3c(cc2[nH]c1=O)OCCO3)C(=O)Nc1ccc(F)cc1`: the “hERG current change (%, negative = inhibition) at 10uM” value is recorded as -61.6%.
The value for `COc1cccc(CNC(=O)CCC2CCCN(c3cc(C)nc(N(C)C)n3)C2)c1` (stereo not shown) was -62.4%; that for `CCCCOC(=O)c1ccc(NC(=S)N2CCN(c3ncc4c(=O)c(C(=O)O)cn(CC)c4n3)CC2)cc1` was 11.2%; that for `Cc1n(C)c2cc(Cl)ccc2[n+]1Cc1ccccc1.[I-]` was -3.49%.
As for `OCC1CCCN(c2nc(CN3CCCCC3)nc3scc(-c4ccccc4)c23)C1` (stereo not shown), the “hERG current change (%, negative = inhibition) at 10uM” value is given as -63.7%.
The same measure for `Cc1ccc(NS(=O)(=O)c2ccc(CCC(=O)NCCCOC(C)C)cc2)cc1`: 4.27%.
The value for `CC(C)(C)C(=O)Nc1ccc(S(=O)(=O)N2CCCC2)cc1` was 4.25%; that for `Cc1ccc(C2=NN(CCC(=O)NCCC(C)C)C(=O)CC2)cc1` was -24.5%; that for `COC(=O)c1ccc(C(=O)N2CCCC(N3CCN(c4ccc(F)cc4)CC3)C2)nc1` (stereo not shown) was -56.1%.
The same measure for `COc1cccc(/C=N/NC(=O)CC(=O)NCCc2ccccc2)c1OC`: 6.02%; for `CCN(CC(=O)Nc1ccccc1Br)Cc1nc2ccccc2c(=O)[nH]1`: -22.3%.
Consider `Brc1ccccc1-c1nnc(COc2ncnc3ccccc23)o1`, for which the “hERG current change (%, negative = inhibition) at 10uM” value turned out to be -8.52%.
For the compound `CCOC(=O)C1(CCc2ccccc2)CCN(C(=O)C2=C(C)OCCO2)CC1`, the “hERG current change (%, negative = inhibition) at 10uM” value amounted to -15.2%.
The same measure for `O=C(CSc1nnc(-c2ccc(F)cc2)o1)N1CCN(C(=O)c2ccco2)CC1`: -38.4%; for `COc1ccc(NC(=O)N2CCCC(c3nc(-c4ccc(OC)cc4)no3)C2)cc1` (stereo not shown): -4.38%.
The same measure for `Cc1oncc1C(=O)Nc1cccc(C#N)c1`: 4.43%; for `CCOC(=O)c1sc(=S)n(C)c1NC(=O)c1cccc(Br)c1`: 5.67%; for `CCOC(=O)C1(CCOc2ccccc2)CCN(Cc2ccc3c(c2)OCCO3)CC1`: -73.3%.
The value for `CC(C)C(=O)c1cn(CC(=O)O)c2ccccc12` was 8.27%; that for `CN(C)CCNC(C(=O)Nc1cccc(C(F)(F)F)c1)c1ccccc1.O=C(O)C(=O)O` (stereo not shown) was -56.7%; that for `O=C(CCc1nnc(CCc2ccccc2)o1)N1CCCCC1CCn1cccn1` (stereo not shown) was -51.1%.
